Experimental data taken from publication PMC7819943, “Rice protein-binding microarrays: a tool to detect cis-acting elements near promoter regions in rice”.
In all, about 35,000 sequences were measured (“fluorescence intensity (a.u.)”: median about 10,000, highest 2% from about 52,000 on). This excerpt belongs to a sample that is enriched for the highest values.

Molecular target: T1, OsWOX13 (Oryza sativa, UniProt Q5QMM3 1-267)
T1 sequence: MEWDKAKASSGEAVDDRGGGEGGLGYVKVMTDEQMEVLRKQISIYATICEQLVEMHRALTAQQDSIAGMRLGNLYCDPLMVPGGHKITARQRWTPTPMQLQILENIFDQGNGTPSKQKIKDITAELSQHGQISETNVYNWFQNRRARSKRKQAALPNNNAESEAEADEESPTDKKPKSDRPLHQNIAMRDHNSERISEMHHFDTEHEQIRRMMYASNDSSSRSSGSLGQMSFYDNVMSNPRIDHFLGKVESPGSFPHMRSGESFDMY
Assay: protein-binding microarray (RPBM); PBS, 2% BSA, 51.3 ng/ul salmon testes DNA, 50 uM zinc acetate, 200 nM TF, 25 C, 1 h; high values mean tight binding
Settings: protein: recombinant; tags: N-terminal polyhistidine and DsRed monomer fusion (pET32a); label: CyDye5-dUTP incorporated in the synthesized complementary strand; 3' TTTTT single-stranded linker to array surface; dsDNA, one strand shown
Procedure, shortened: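 Transcription factors were each fused at the N-terminus to a polyhistidine tag plus DsRed and expressed in E. coli BL21-CodonPlus before Ni–NTA purification. Binding to a double-stranded custom Agilent array was carried out with 200 nM protein at 25 °C for 1 h in PBS, 2% BSA, salmon testes DNA and 50 µM zinc acetate. The binding signal is per-feature fluorescence intensity, in arbitrary units, on an Axon 4000B scanner.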

Sequence	binding signal
ATGTGATTATTTCGTCCTGCTGTAAACTTGGTGCAAGTGACGGAGTCACCTAGTGCAG	18600 fluorescence intensity (a.u.)
TGTCCACTGAAATTGATTGGAGATCGATGTGATGGTCAAGCGGAGTCACCTAGTGCAG	40200 fluorescence intensity (a.u.)
TCTTAATTGAAAGAGTTTTCATCATGTCTTTCAGTCACCACGGAGTCACCTAGTGCAG	53900 fluorescence intensity (a.u.)
TTATGTAATTATAATTTATTTTATTGTGACTTGATTTATCCGGAGTCACCTAGTGCAG	34000 fluorescence intensity (a.u.)
ATCTATCTATCTATCTATCTATCTATCTATCTATCTATCTCGGAGTCACCTAGTGCAG	20600 fluorescence intensity (a.u.)
ATTGAGTCAATCCACACTTTATTAGCACATTGGCCCACACCGGAGTCACCTAGTGCAG	3510 fluorescence intensity (a.u.)
AAATCAATAATTAAATATAGTTTCATAATATATTTATCTTCGGAGTCACCTAGTGCAG	22700 fluorescence intensity (a.u.)
TGCTAGAATGATTTACGTTATGAAACTGAGGGAGTACATCCGGAGTCACCTAGTGCAG	5380 fluorescence intensity (a.u.)
CGTCTAATTAAGCGTAGACGATCTGATTCGCTAGCTCGCACGGAGTCACCTAGTGCAG	10600 fluorescence intensity (a.u.)
ATATAACAGTTTATTCACAAATTATTTTCCGTTTGCAAATCGGAGTCACCTAGTGCAG	6830 fluorescence intensity (a.u.)
AAATTAACTTAATTAATAAGTTGAGCAGCCTGTAGGCCTTCGGAGTCACCTAGTGCAG	17500 fluorescence intensity (a.u.)
TAAGTAATTATTTATTCTTTTCATATCATTTGATTCATTGCGGAGTCACCTAGTGCAG	15400 fluorescence intensity (a.u.)
AAGATTGGGCTGTTCATTAATCAAATTATTCTATGTGTCTCGGAGTCACCTAGTGCAG	11900 fluorescence intensity (a.u.)
CACAATCACGAATTGAAGAAAGTCCTTCATTTCACATCAACGGAGTCACCTAGTGCAG	3660 fluorescence intensity (a.u.)
CGTAAACATCTGATGAGTACCTCACATGTTGAACATCTCCCGGAGTCACCTAGTGCAG	3900 fluorescence intensity (a.u.)
ATATATATATATATATATATACATACATATACACACACACCGGAGTCACCTAGTGCAG	7300 fluorescence intensity (a.u.)
TAGGATTATGTTGGTGATGATGATGACTAGTGTGCCTGAACGGAGTCACCTAGTGCAG	4220 fluorescence intensity (a.u.)
AAGTTTGATTGAAATTGGAACGATGTGACGGAAAAGTTGACGGAGTCACCTAGTGCAG	35100 fluorescence intensity (a.u.)
TTGATTAAATACAAAATTAATAGTCAAAGTTTTAAAAGTTCGGAGTCACCTAGTGCAG	18200 fluorescence intensity (a.u.)
TAAGGCAGAAAACCAAGGCCTTGACATTTCTTTTAGGACACGGAGTCACCTAGTGCAG	65000 fluorescence intensity (a.u.)
AATAATAATTAATTATAGTAATTAATCATTAATTTTGTACCGGAGTCACCTAGTGCAG	64100 fluorescence intensity (a.u.)
AGCTGTTCCAATTATGAACTCACTAACTTTACATAGAGGTCGGAGTCACCTAGTGCAG	3650 fluorescence intensity (a.u.)
ATCAATAATTGAACATATTTTCATAATAAATTTGTCTTGGCGGAGTCACCTAGTGCAG	42100 fluorescence intensity (a.u.)
CAGAATTTACAAAATGGATTGACCAAAAGCCTAATTAATTCGGAGTCACCTAGTGCAG	7770 fluorescence intensity (a.u.)
ATAACAGTGATTGATCTGTTAAATATCCGATACGGGTAGGCGGAGTCACCTAGTGCAG	65200 fluorescence intensity (a.u.)
GTGGATATCAATCTGTATATACTAGATCCCCACCCACCATCGGAGTCACCTAGTGCAG	6630 fluorescence intensity (a.u.)
TCCTCAATTAATTGCTGATCCTAATGCAGAGTTTCAGGTGCGGAGTCACCTAGTGCAG	35500 fluorescence intensity (a.u.)

Sequence	binding signal
GAACGGAGGATGCTGAGCTCTCTTATGAGGTCTATTTTCCCGGAGTCACCTAGTGCAG	65100 fluorescence intensity (a.u.)
CCAGTGATCAATTTAGCTCCATTTCACTAGTGCAATCTGTCGGAGTCACCTAGTGCAG	9160 fluorescence intensity (a.u.)
CCAAATGGGACAAAAGATTGAAAAGAAAACTGACAGCCGCCGGAGTCACCTAGTGCAG	13900 fluorescence intensity (a.u.)
GTAATTAACAGCAATCAGCAAGTGGCCTAATTGCCAACCTCGGAGTCACCTAGTGCAG	56700 fluorescence intensity (a.u.)
GATATGATGGGTACAAACTGTTATAAACTAACATGTCTATCGGAGTCACCTAGTGCAG	5970 fluorescence intensity (a.u.)
CAGAAACTGAAATACCAATTGATTCTTCCAATTCCCTGAACGGAGTCACCTAGTGCAG	6740 fluorescence intensity (a.u.)
GGGCTGTTTAGTTTTGGATTGATTGAGCAATGTAATATAACGGAGTCACCTAGTGCAG	22200 fluorescence intensity (a.u.)
TGATTAAATTGCTTTAACTTTTATTTAATTTGTAGAAAATCGGAGTCACCTAGTGCAG	22500 fluorescence intensity (a.u.)
TCTTGATTGAAACAATCTTTTGATCCCATAATCTTGCCCGCGGAGTCACCTAGTGCAG	63700 fluorescence intensity (a.u.)
CAAGATTTTAATAAATGCATAATTTTATGAATCGCATAGACGGAGTCACCTAGTGCAG	7290 fluorescence intensity (a.u.)
TTGATATTCTTTATATGATTATATAGGATTGGTCTCCCTCCGGAGTCACCTAGTGCAG	3530 fluorescence intensity (a.u.)
GTACTAGTATTATTGATTGATACACTTGTGATGTCATGCCCGGAGTCACCTAGTGCAG	30900 fluorescence intensity (a.u.)
CCTGATTAATTGTTAATTTTGCTGATGCAGCTGTTGCTTGCGGAGTCACCTAGTGCAG	65000 fluorescence intensity (a.u.)
TTTGAGTGATTGACAGGAAACAAATCCACCACTATCTGTTCGGAGTCACCTAGTGCAG	62400 fluorescence intensity (a.u.)
CATAAACTGAAGCTCATAATTGTTTGTGAAATCGTTTATCCGGAGTCACCTAGTGCAG	16900 fluorescence intensity (a.u.)
CTCTAGTTGATGATGGAAATCATTGACAAGAACTATAGCACGGAGTCACCTAGTGCAG	22100 fluorescence intensity (a.u.)
AAAATTTAATTGATTATATGCTAATAACTTTCTTGTTTTGCGGAGTCACCTAGTGCAG	51600 fluorescence intensity (a.u.)
TCTAATTTCTTCCCTTGCAGATTGATCTTGTTAGTGAGCCCGGAGTCACCTAGTGCAG	20700 fluorescence intensity (a.u.)
AGATTACATGATTGGAAATCTTTCACATATTTGTTTCAGGCGGAGTCACCTAGTGCAG	51800 fluorescence intensity (a.u.)
CTTATATTTGCAAATATTGATGGTTGTTGACATATGAACTCGGAGTCACCTAGTGCAG	3210 fluorescence intensity (a.u.)
CTTTAAACAGTTTGAGTGAATTTAGGGGTACATATTTCTGCGGAGTCACCTAGTGCAG	6070 fluorescence intensity (a.u.)
GATCATTTCAGTGATTAATTTAATTGGAAAAGTAATTCAACGGAGTCACCTAGTGCAG	6700 fluorescence intensity (a.u.)
GATGATTGATGGGAATATAGAGATCCCATGTTTTCCAGCTCGGAGTCACCTAGTGCAG	61000 fluorescence intensity (a.u.)
CCCACATGCCAGACTGATTGCCAGTCATGAGCAAGGGTCCCGGAGTCACCTAGTGCAG	23900 fluorescence intensity (a.u.)
TAGCTTAATTTGATTTCTATTTAAGACCTTGACATTAACGCGGAGTCACCTAGTGCAG	24400 fluorescence intensity (a.u.)
GCTAATTAACTGTGATTGCAAGAAGGAAAACCATAGAAGGCGGAGTCACCTAGTGCAG	53800 fluorescence intensity (a.u.)
AGTGATTAATTCATTCCAAAAGACAGTAGCGACATCTATTCGGAGTCACCTAGTGCAG	20300 fluorescence intensity (a.u.)
